Measured values: PubChem BioAssay (NCATS)
Records with an inconclusive call do not appear. The source made the active and inactive calls. Calls follow the shape of the dose curve; as a rule, active = well fitted cell-killing curve with a large enough effect; inconclusive = small, poorly fitted or top-dose-only effect, or effect the other way; inactive = flat fitted curve, though single readings scatter.

Assays:
Assay in all cases: Primary qHTS to identify gynecologic anti-cancer compounds using libraries of approved drugs and bioactive compounds (AID 1345084); also: nearly all actives have a fitted effect of over 55% in size
C33A = settings: Gynecologic cancer cell panel viability, ATPlite luminescence, 48 h; series mostly up to 57.5 µM
Outline: (§1)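 Cell viability after 48 h drug treatment, ATPlite luminescence readout; five doses.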

CAOV3 = settings: Gynecologic cancer cell panel viability, ATPlite luminescence, 48 h; series mostly up to 57.5 µM
Outline: as §1

CASKI = settings: Gynecologic cancer cell panel viability, ATPlite luminescence, 48 h; series mostly up to 57.5 µM
Outline: as §1

Es-2 = settings: Gynecologic cancer cell panel viability, ATPlite luminescence, 48 h; series mostly up to 57.5 µM
Outline: as §1

HeLa = settings: Gynecologic cancer cell panel viability, ATPlite luminescence, 48 h; series mostly up to 57.5 µM
Outline: as §1

Hek293T = settings: Gynecologic cancer cell panel viability, ATPlite luminescence, 48 h, control line for the selectivity index; series mostly up to 57.5 µM
Outline: as §1

JEG-3 = settings: Gynecologic cancer cell panel viability, ATPlite luminescence, 48 h; series mostly up to 57.5 µM
Outline: as §1

OV90 = settings: Gynecologic cancer cell panel viability, ATPlite luminescence, 48 h; series mostly up to 57.5 µM
Outline: as §1

PA-1 = settings: Gynecologic cancer cell panel viability, ATPlite luminescence, 48 h; series mostly up to 57.5 µM
Outline: as §1

SKOV3 = settings: Gynecologic cancer cell panel viability, ATPlite luminescence, 48 h; series mostly up to 57.5 µM
Outline: as §1

Tov-21-G = settings: Gynecologic cancer cell panel viability, ATPlite luminescence, 48 h; series mostly up to 57.5 µM
Outline: as §1

Tov112D = settings: Gynecologic cancer cell panel viability, ATPlite luminescence, 48 h; series mostly up to 57.5 µM
Outline: as §1
% is scaled to controls: 0 for no effect and ±100 for the full control effect.

CCNC(=O)Nc1ncc(-c2cc(-c3c(C)cc(OC)cc3C)nc(-c3cnccn3)n2)s1
inactive: Potency (C33A) | Potency (CAOV3) | Potency (CASKI) | Potency (Es-2) | Potency (HeLa) | Potency (Hek293T) | Potency (JEG-3) | Potency (OV90) | Potency (PA-1) | Potency (SKOV3) | Potency (Tov-21-G) | Potency (Tov112D)

C=CC1(C)C=C2CCC3C(C)(C)C(O[C@@H]4O[C@@H](CO)[C@H](O)[C@H]4O)CCC3(C)C2CC1O[C@@H]1O[C@H](C)[C@H](O)[C@H](O)[C@H]1O (stereo partly drawn)
inactive: Potency (C33A) | Potency (CAOV3) | Potency (CASKI) | Potency (Es-2) | Potency (HeLa) | Potency (Hek293T) | Potency (JEG-3) | Potency (OV90) | Potency (PA-1) | Potency (SKOV3) | Potency (Tov-21-G) | Potency (Tov112D)

CC(C)C1=CC2C(CC[C@]2(C)O)[C@](C)(O)CC1 (stereo partly drawn)
inactive: Potency (C33A) | Potency (CAOV3) | Potency (CASKI) | Potency (Es-2) | Potency (HeLa) | Potency (Hek293T) | Potency (JEG-3) | Potency (OV90) | Potency (PA-1) | Potency (SKOV3) | Potency (Tov-21-G) | Potency (Tov112D)

O=C(/C=C\c1ccc(O)cc1)N[C@@H](Cc1ccc(O)cc1)C(=O)O
inactive: Potency (C33A) | Potency (CAOV3) | Potency (CASKI) | Potency (Es-2) | Potency (HeLa) | Potency (Hek293T) | Potency (JEG-3) | Potency (OV90) | Potency (PA-1) | Potency (SKOV3) | Potency (Tov-21-G) | Potency (Tov112D)

C=C[C@]1(C)C=C2CCC3C(C)(CCC[C@@]3(C)C(=O)O)C2CC1 (stereo partly drawn)
inactive: Potency (C33A) | Potency (CAOV3) | Potency (CASKI) | Potency (Es-2) | Potency (HeLa) | Potency (Hek293T) | Potency (JEG-3) | Potency (OV90) | Potency (PA-1) | Potency (SKOV3) | Potency (Tov-21-G) | Potency (Tov112D)

Cc1cc(=O)oc2c(C=O)c(O)ccc12
inactive: Potency (C33A) | Potency (CAOV3) | Potency (CASKI) | Potency (Es-2) | Potency (HeLa) | Potency (Hek293T) | Potency (JEG-3) | Potency (OV90) | Potency (PA-1) | Potency (SKOV3) | Potency (Tov-21-G) | Potency (Tov112D)

O=C(O)CC(=O)OC[C@H]1O[C@@H](Oc2ccc3c(c2)OC[C@H]2c4cc5c(cc4O[C@@H]32)OCO5)[C@H](O)[C@@H](O)[C@@H]1O
inactive: Potency (C33A) | Potency (CAOV3) | Potency (CASKI) | Potency (Es-2) | Potency (HeLa) | Potency (Hek293T) | Potency (JEG-3) | Potency (OV90) | Potency (PA-1) | Potency (SKOV3) | Potency (Tov-21-G) | Potency (Tov112D)

CC(C)C(C(=O)N(C)C(C)C(N)=O)N(C)C(=O)C1CCCN1C(=O)/C=C/C=C/C(O)C(C)O (stereo not drawn)
inactive: Potency (C33A) | Potency (CAOV3) | Potency (CASKI) | Potency (Es-2) | Potency (HeLa) | Potency (Hek293T) | Potency (JEG-3) | Potency (OV90) | Potency (PA-1) | Potency (SKOV3) | Potency (Tov-21-G) | Potency (Tov112D)

[N-]=[N+]=N[C@]1(CO)O[C@@H](n2ccc(=O)[nH]c2=O)[C@@H](O)[C@@H]1O
inactive: Potency (C33A) | Potency (CAOV3) | Potency (CASKI) | Potency (Es-2) | Potency (HeLa) | Potency (Hek293T) | Potency (JEG-3) | Potency (OV90) | Potency (PA-1) | Potency (SKOV3) | Potency (Tov-21-G) | Potency (Tov112D)

CC(C)C(=O)OC[C@H]1O[C@H](O[C@H]2O[C@H](CO)[C@@H](O)[C@H](O)[C@H]2O)[C@H](O)[C@@H](O)[C@@H]1O
inactive: Potency (C33A) | Potency (CAOV3) | Potency (CASKI) | Potency (Es-2) | Potency (HeLa) | Potency (Hek293T) | Potency (JEG-3) | Potency (OV90) | Potency (PA-1) | Potency (SKOV3) | Potency (Tov-21-G) | Potency (Tov112D)

CC(C)CC1NC(=O)C(C)NC(=O)C(CC(C)C)OC(=O)CCCNC1=O (stereo not drawn)
inactive: Potency (C33A) | Potency (CAOV3) | Potency (CASKI) | Potency (Es-2) | Potency (HeLa) | Potency (Hek293T) | Potency (JEG-3) | Potency (OV90) | Potency (PA-1) | Potency (SKOV3) | Potency (Tov-21-G) | Potency (Tov112D)

C=CC(C)(CC/C=C(\C)C(=O)OC)OC1OC(COC(=O)CC(C)(O)CC(=O)O)C(OC2OC(CO)C(O)C(O)C2O)C(O)C1O (stereo not drawn)
inactive: Potency (C33A) | Potency (CAOV3) | Potency (CASKI) | Potency (Es-2) | Potency (HeLa) | Potency (Hek293T) | Potency (JEG-3) | Potency (OV90) | Potency (PA-1) | Potency (SKOV3) | Potency (Tov-21-G) | Potency (Tov112D)

CC1=CC2/C=C(\C)CC[C@@H](O)[C@@H](O)[C@@H]3O[C@@H]3C(=O)[C@]23C(=O)N[C@@H](CC(C)C)[C@@H]3[C@@H]1C (stereo partly drawn)
inactive: Potency (C33A) | Potency (CAOV3) | Potency (CASKI) | Potency (Es-2) | Potency (HeLa) | Potency (Hek293T) | Potency (JEG-3) | Potency (OV90) | Potency (PA-1) | Potency (SKOV3) | Potency (Tov-21-G) | Potency (Tov112D)

COC1CC(O[C@H]2CC[C@@]3(C)C(CCC4C3[C@H](OC(C)=O)[C@@H](OC(=O)/C=C/c3ccccc3)[C@]3(C)C(C(C)=O)CC[C@]43O)C2)OC(C)C1OC1CC(OC)C(OC2CC(OC)C(OC3OC(C)C(OC4OC(CO)C(O)C(O)C4O)C(OC)C3O)C(C)O2)C(C)O1 (stereo partly drawn)
inactive: activity change, negative = cytotoxicity (C33A) -1.17% [at 6.55 µM] | activity change, negative = cytotoxicity (CAOV3) 6.87% [at 6.55 µM] | activity change, negative = cytotoxicity (CASKI) 1.19% [at 6.55 µM] | activity change, negative = cytotoxicity (Es-2) 0.971% [at 6.55 µM] | activity change, negative = cytotoxicity (HeLa) -3.04% [at 6.55 µM] | activity change, negative = cytotoxicity (Hek293T) -2.25% [at 6.55 µM] | activity change, negative = cytotoxicity (JEG-3) -2.34% [at 6.55 µM] | activity change, negative = cytotoxicity (OV90) -0.788% [at 6.55 µM] | activity change, negative = cytotoxicity (PA-1) -4.15% [at 6.55 µM] | activity change, negative = cytotoxicity (SKOV3) -2.84% [at 6.55 µM] | activity change, negative = cytotoxicity (Tov-21-G) 6.44% [at 6.55 µM] | activity change, negative = cytotoxicity (Tov112D) -0.487% [at 6.55 µM]
